Laboratory results reported in PubChem BioAssay (NCI).
Compounds without any hit were thinned out: in the full panel of roughly 83,000, 20% have a hit.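 Interpretation: 100, growth as untreated; towards 0, rising growth inhibition; 0, no net growth; 0 to -100, cell death. Compounds scoring below 10 were considered active.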 The source made the active and inactive calls.

Each molecule was assayed on COLO 205 colon (assay: NCI-60 one-dose screen, 48 h (100 = growth as untreated, 0 = no growth, -100 = all killed)). Conditions: 10 µM unless noted.
In the case of `COC(=O)[C@@H](Cc1c[nH]c2ccccc12)NC(=O)/C=C/c1ccccc1`, the growth is reported as 97.3% (inactive).
`NNc1ccc(S(N)(=O)=O)cc1` was tested, and the growth was 105% (inactive).
For `COc1ccc(-c2ccc(-c3ccc(C(=N)N)s3)s2)cc1`, the growth was -89.2% (active).
`O=C1OC(/C=C/c2ccccc2)=NC/1=C/c1ccccc1[N+](=O)[O-]` was tested, and the growth was 98% (inactive).
In the case of `N/C(=N\O)c1ncc(-c2ccc(C(F)(F)F)cc2)c(NC2CCCCCC2)n1`, the growth is reported as -58.2% [100 µM] (active).
In the case of `Cc1cc(Nc2c3ccccc3nc3ccccc23)ccc1NS(C)(=O)=O`, the growth is reported as 18.3% (inactive).
For `N=C(N)c1ccc(-c2ccc(-c3cccs3)s2)cc1F`, the growth was -87.1% (active).
`O=C(Nc1cccc(Cl)c1)Nc1ccccc1Cl` was tested, and the growth was 121% (inactive).
In the case of `Cc1nn(-c2ccccc2)c2nc3c(nc12)C1=NCCN1C(c1ccc(Cl)cc1)N3` (stereo unspecified), the growth is reported as -82.9% (active).
In the case of `COc1cc(OC)c(C(=O)/C=C/c2cccc(OC(C)=O)c2)cc1CC=C(C)C`, the growth is reported as 111% (inactive).
For `Cc1cc2nc(CN)[nH]c2cc1C`, the growth was 104% (inactive).
For `N=C(N)c1ccc(-c2ccc(-c3ccco3)o2)cc1F`, the growth was -93.4% (active).
In the case of `N#Cc1ccc(-c2ccc(-c3cccs3)o2)cc1F`, the growth is reported as 86.2% (inactive).
`O=C(Nc1cccc(-n2ccc3c(NC(=O)c4ccccc4)nccc32)c1)c1ccc(Cl)c(Cl)c1` was tested, and the growth was -27.7% (active).
With `COc1ccc2nc3ccccc3c(NCc3ccc(C)cc3)c2c1` the growth was -40.6% (active).
For `COc1cc(OC)cc(-c2ccc(-c3ccc(C(=N)N)s3)s2)c1`, the growth was -78.1% (active).
In the case of `COc1ccc(-c2cc(-c3cc4ccccc4oc3=O)n(-c3ccccc3)n2)cc1`, the growth is reported as 66.3% (inactive).
For `O=C1c2cccc3cccc(c23)C(=O)N1CCCCCCCCCCN1C(=O)c2cccc3cccc(c23)C1=O`, the growth was 119% (inactive).
For `ClCCn1cnc2c(SCc3ccccc3Cl)ncnc21`, the growth was 41.7% (inactive).
`CCS(=O)(=O)Nc1cccc(Nc2c3cccc(C)c3nc3c(C)cccc23)c1OC` was tested, and the growth was 27.1% (inactive).
With `CCN(C(=O)CCl)C(C)(C)C(SSSC(c1ccc(Cl)cc1)C(C)(C)N(CC)C(=O)CCl)c1ccc(Cl)cc1` (stereo unspecified) the growth was 56.8% (inactive).
For `CCOC(=O)C(CCCCC(NC(C)=O)(C(=O)OCC)C(=O)OCC)(NC(C)=O)C(=O)OCC`, the growth was 107% (inactive).
With `COc1ccc(-n2nc(C(=O)Nc3ccc(F)cc3)nc2-c2cc(OC)c(OC)c(OC)c2)cc1` the growth was 102% (inactive).
For `ClC1=NC(Cl)C(Cl)=N/C1=N\c1ncn[nH]1` (stereo unspecified), the growth was -76.4% (active).
With `COc1cc2c(cc1OC)-c1cc(OC)c(OC)cc1C(CN(C)C)C2` (stereo unspecified) the growth was 100% [100 µM] (inactive).
In the case of `Oc1ccc(-c2nnc3c4[nH]ccc4ncn23)cc1`, the growth is reported as 105% (inactive).
In the case of `CC(C)(C)c1cc(C[P+](c2ccccc2)(c2ccccc2)c2ccccc2)cc(C(C)(C)C)c1O`, the growth is reported as -92.6% (active).
With `FC(F)(F)c1cc(-c2nnc3n2N=C(Cl)CS3)cc(C(F)(F)F)c1` the growth was 96.5% (inactive).

These molecules were tested on DU-145 prostate in the same assay as above. Conditions: 10 µM unless noted.
`COC(=O)[C@@H](Cc1c[nH]c2ccccc12)NC(=O)/C=C/c1ccccc1` was tested, and the growth was 12% (inactive).
`NNc1ccc(S(N)(=O)=O)cc1` was tested, and the growth was 121% (inactive).
In the case of `COc1ccc(-c2ccc(-c3ccc(C(=N)N)s3)s2)cc1`, the growth is reported as -95.5% (active).
For `O=C1OC(/C=C/c2ccccc2)=NC/1=C/c1ccccc1[N+](=O)[O-]`, the growth was 105% (inactive).
For `N/C(=N\O)c1ncc(-c2ccc(C(F)(F)F)cc2)c(NC2CCCCCC2)n1`, the growth was -96.1% [100 µM] (active).
For `Cc1cc(Nc2c3ccccc3nc3ccccc23)ccc1NS(C)(=O)=O`, the growth was 29.3% (inactive).
With `COC(=O)[C@H](Cc1cn(C)cn1)NC(=O)[C@H](CC(C)C)NC(=O)Nc1cc(C(F)(F)F)cc(C(F)(F)F)c1` the growth was -100% [100 µM] (active).
For `N=C(N)c1ccc(-c2ccc(-c3cccs3)s2)cc1F`, the growth was -77.4% (active).
In the case of `O=C(Nc1cccc(Cl)c1)Nc1ccccc1Cl`, the growth is reported as 95.8% (inactive).
With `CCCCCCCCCCCCCC` the growth was 135% (inactive).
For `Cc1nn(-c2ccccc2)c2nc3c(nc12)C1=NCCN1C(c1ccc(Cl)cc1)N3` (stereo unspecified), the growth was 89.9% (inactive).
`COc1cc(OC)c(C(=O)/C=C/c2cccc(OC(C)=O)c2)cc1CC=C(C)C` was tested, and the growth was 69.2% (inactive).
In the case of `Cc1cc2nc(CN)[nH]c2cc1C`, the growth is reported as 106% (inactive).
With `CC(=O)C1CCC2C3CC(C)=C4CC(O)CCC4(C)C3CCC12C` (stereo unspecified) the growth was 119% (inactive).
With `N=C(N)c1ccc(-c2ccc(-c3ccco3)o2)cc1F` the growth was 31.3% (inactive).
`N#Cc1ccc(-c2ccc(-c3cccs3)o2)cc1F` was tested, and the growth was 88.1% (inactive).
`O=C(Nc1cccc(-n2ccc3c(NC(=O)c4ccccc4)nccc32)c1)c1ccc(Cl)c(Cl)c1` was tested, and the growth was -73.3% (active).
With `COc1ccc2nc3ccccc3c(NCc3ccc(C)cc3)c2c1` the growth was 21.6% (inactive).
In the case of `COc1cc(OC)cc(-c2ccc(-c3ccc(C(=N)N)s3)s2)c1`, the growth is reported as -74.2% (active).
`COc1ccc(-c2cc(-c3cc4ccccc4oc3=O)n(-c3ccccc3)n2)cc1` was tested, and the growth was 84% (inactive).
With `O=C1c2cccc3cccc(c23)C(=O)N1CCCCCCCCCCN1C(=O)c2cccc3cccc(c23)C1=O` the growth was 123% (inactive).
In the case of `CCCCCc1c(C)[nH]c(/C=C2\N=C(c3ccc[nH]3)C=C2Oc2ccc(OC)cc2)c1C`, the growth is reported as -59.2% [100 µM] (active).
In the case of `ClCCn1cnc2c(SCc3ccccc3Cl)ncnc21`, the growth is reported as 25.4% (inactive).
In the case of `CCS(=O)(=O)Nc1cccc(Nc2c3cccc(C)c3nc3c(C)cccc23)c1OC`, the growth is reported as 2.74% (active).
`CCN(C(=O)CCl)C(C)(C)C(SSSC(c1ccc(Cl)cc1)C(C)(C)N(CC)C(=O)CCl)c1ccc(Cl)cc1` (stereo unspecified) was tested, and the growth was 85.5% (inactive).
With `CCOC(=O)C(CCCCC(NC(C)=O)(C(=O)OCC)C(=O)OCC)(NC(C)=O)C(=O)OCC` the growth was 113% (inactive).
With `COc1ccc(-n2nc(C(=O)Nc3ccc(F)cc3)nc2-c2cc(OC)c(OC)c(OC)c2)cc1` the growth was 111% (inactive).
With `ClC1=NC(Cl)C(Cl)=N/C1=N\c1ncn[nH]1` (stereo unspecified) the growth was -78.9% (active).
With `COc1cc2c(cc1OC)-c1cc(OC)c(OC)cc1C(CN(C)C)C2` (stereo unspecified) the growth was 45.3% [100 µM] (inactive).
With `Oc1ccc(-c2nnc3c4[nH]ccc4ncn23)cc1` the growth was 97.2% (inactive).
For `COc1ccc(/C=N/NC(N)=S)c(OC)n1`, the growth was 113% (inactive).
For `CC(C)(C)c1cc(C[P+](c2ccccc2)(c2ccccc2)c2ccccc2)cc(C(C)(C)C)c1O`, the growth was 20.5% (inactive).
For `FC(F)(F)c1cc(-c2nnc3n2N=C(Cl)CS3)cc(C(F)(F)F)c1`, the growth was 112% (inactive).
